# In PubChem BioAssay (NCATS):
# The source made the active and inactive calls. The call rests on the fitted dose curve; in most records, active means well fitted curve in the direction sought with a large enough effect; inconclusive means small, poorly fitted or top-dose-only effect, or another doubt; inactive means no such curve, though single readings can be large or run the other way.
# Target: Hexokinase-4 (Homo sapiens) + Glucokinase regulatory protein (Homo sapiens) (UniProt P35557+Q14397)
# Test: qHTS assay for inhibitors of recombinant human GCK-GKRP interaction: ADP-Glo assay (AID 743206)
# Details: ADP-Glo luminescence, 60 min, 0% = vehicle-only wells with enzyme present; series mostly up to 76.9 µM
# Excerpt: Glucokinase (GCK) is a glucose sensor in hepatocytes and pancreatic beta-cells. Hepatic GCK is regulated by glucokinase regulatory protein (GKRP), which is predominantly localized to the liver. GKRP binds to GCK inhibiting its activity in the fasting state while in the presence of glucose the GKRP is displaced. There is an additional layer of regulation by fructose 1-phosphate and fructose 6-phosphate, which inhibit and enhance the GCK-GKRP interaction, respectively. GCK plays a role in glucose homeostasis and there is an interest in the development of strategies to activate GCK to lower blood glucose levels in type 2 diabetes. To date the majority of effort has focused on direct activation of GCK and the assays developed herein look to activate GCK by inhibiting its binding to GKRP. A compound that inhibits the interaction of GCK with GKRP could be important for the treatment of diabetes and can also be used as a tool compound to further elucidate GCK-GKRP biology. To that end, we have developed a sensitive HTS biochemical assay where in GCK activity is coupled to luciferase to interrogate the GCK-GKRP interaction. This assay was screened against a small compound library to look for modulators of activity.
# 2 uL of 15 nM GST-GCK and 15 nM FLAG-GKRP proteins with 2 uM S6P (columns 1-2, 4-48; Millipore, Billerica, MA) are dispensed into Greiner, white solid-bottom 1536-well assay plates; columns 3 receive buffer without GCK as a control for maximum inhibition. Compounds (23 nL) are then transferred via Kalypsys pin tool equipped with 1536-pin array (10 nL slotted pins, V&P Scientific, San Diego, CA). The library compounds are in columns 5-48 and columns 1-4 serve as controls with DMSO in columns 1 and 3 and 26 mM 1:1.5 fold serial of gluckokinase activator (GKA-EMD) in column 2 and 26 mM of the glucokinase activator (GKA-EMD) in column 4. Following addition of compound, 1 uL of ATP […] is added, and the plate is incubated for 60 minutes at room temperature. The amount of ADP is then quantified by the ADP-Glo Kit (Promega, Madison, WI). First, 2 uL of the first kit reagent is added, and the reaction is incubated for 45 minutes; then, 4 uL of the second kit reagent are added and the reaction is incubated for 30 minutes at which time the luminescence is read on a Viewlux plate reader (Perkin-Elmer, Waltham, MA). The final concentration of reagents in the reaction are 0.4 mM ATP, 25 mM Hepes pH 7.6, 25 mM KCl, 2 mM MgCl2, 1 mM DTT, 0.025% BSA, 0.01% Tween 20, 5 mM glucose. Data are normalized to DMSO-treated control columns with (maximum signal) and without (minimum signal) enzyme.
# Hexokinase-4 (Homo sapiens) + Glucokinase regulatory protein (Homo sapiens), sequence (P35557 whole entry, looked up): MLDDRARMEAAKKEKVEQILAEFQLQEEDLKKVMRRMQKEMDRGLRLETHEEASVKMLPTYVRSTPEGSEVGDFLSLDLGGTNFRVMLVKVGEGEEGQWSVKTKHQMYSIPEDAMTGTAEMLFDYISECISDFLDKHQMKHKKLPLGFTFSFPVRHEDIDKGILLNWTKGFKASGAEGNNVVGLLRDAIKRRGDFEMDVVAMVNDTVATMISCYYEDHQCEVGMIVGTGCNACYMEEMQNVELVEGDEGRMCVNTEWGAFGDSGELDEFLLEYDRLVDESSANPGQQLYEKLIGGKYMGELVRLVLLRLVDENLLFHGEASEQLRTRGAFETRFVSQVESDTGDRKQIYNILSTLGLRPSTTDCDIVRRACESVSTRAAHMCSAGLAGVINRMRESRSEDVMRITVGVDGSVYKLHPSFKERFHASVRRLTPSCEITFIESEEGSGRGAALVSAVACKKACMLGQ
# Hexokinase-4 (Homo sapiens) + Glucokinase regulatory protein (Homo sapiens), sequence (Q14397 whole entry, looked up): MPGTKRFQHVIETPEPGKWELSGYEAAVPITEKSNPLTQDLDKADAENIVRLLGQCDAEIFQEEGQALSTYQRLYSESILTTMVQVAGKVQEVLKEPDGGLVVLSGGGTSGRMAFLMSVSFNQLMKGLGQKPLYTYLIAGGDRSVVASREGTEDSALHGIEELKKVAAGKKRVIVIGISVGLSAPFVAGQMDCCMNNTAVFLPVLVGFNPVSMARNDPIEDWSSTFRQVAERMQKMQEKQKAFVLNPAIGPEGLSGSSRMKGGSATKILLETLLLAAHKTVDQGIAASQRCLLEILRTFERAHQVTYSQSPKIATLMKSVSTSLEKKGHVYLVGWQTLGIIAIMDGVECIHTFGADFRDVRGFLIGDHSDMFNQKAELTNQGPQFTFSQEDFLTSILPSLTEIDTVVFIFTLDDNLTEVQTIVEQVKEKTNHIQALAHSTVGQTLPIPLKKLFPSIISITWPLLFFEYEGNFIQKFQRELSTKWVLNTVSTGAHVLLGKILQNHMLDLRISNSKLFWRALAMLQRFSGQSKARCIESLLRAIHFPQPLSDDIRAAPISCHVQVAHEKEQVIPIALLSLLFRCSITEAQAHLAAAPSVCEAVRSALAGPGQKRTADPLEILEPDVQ
row,Compound,outcome
1,Cn1cnc([N+](=O)[O-])c1Sc1ncnc2nc[nH]c12,inactive
2,NS(=O)(=O)c1cc2c(cc1Cl)NC=NS2(=O)=O,inactive
3,CCC(C)N(C)C(=O)c1cc2ccccc2c(-c2ccccc2Cl)n1 (stereo not given),inactive
4,CC(C[N+](C)(C)C)OC(N)=O (stereo not given),inactive
5,Clc1cccc(Cl)c1NC1=NCCN1,inactive
6,NC(=O)c1cnccn1,inactive
7,NC[C@H](O)c1ccc(O)c(O)c1,inactive
8,Cc1ccccc1C(OCCN(C)C)c1ccccc1 (stereo not given),inactive
9,Nc1nc2ccc(OC(F)(F)F)cc2s1,inactive
10,c1ccc([C@H]2CN3CCSC3=N2)cc1,inactive
11,CNC[C@H](O)c1cccc(O)c1,inactive
12,CC(C)C[C@H](NC(=O)[C@@H](O)[C@H](N)Cc1ccccc1)C(=O)O,inactive
13,Cc1cn[nH]c1,inactive
14,CC(=O)Oc1ccccc1C(=O)O,inactive
15,Cc1[nH]c(=O)c(C#N)cc1-c1ccc2nccn2c1,inactive
16,CCOC(=O)N1CCC(=C2c3ccc(Cl)cc3CCc3cccnc32)CC1,inactive
17,O=c1n(CCCN2CCN(c3cccc(Cl)c3)CC2)nc2ccccn12,inactive
18,CCOC(=O)C1=C[C@]2(CC)CCCN3CCc4c(n1c1ccccc41)[C@@H]32,inactive
19,O=C1CCC(N2C(=O)c3ccccc3C2=O)C(=O)N1 (stereo not given),inactive
20,Cc1[nH]c(=O)c(C#N)cc1-c1ccncc1,inactive

row,Compound,outcome
1,Nc1nc2c(ncn2COCCO)c(=O)[nH]1,inactive
2,O=C(Nc1nc2ccccc2n1CCN1CCOCC1)c1cccc([N+](=O)[O-])c1,inactive
3,N=c1nc(N2CCCCC2)cc(N)n1O,inactive
4,Nc1ccc(S(=O)(=O)Nc2ccnn2-c2ccccc2)cc1,inactive
5,NCCc1ccc(O)c(O)c1,inactive
6,Cc1ccc(N(CC2=NCCN2)c2cccc(O)c2)cc1,inactive
7,O=c1[nH]cnc2[nH]ncc12,inactive
8,Oc1ccc(C2CNCCc3c2cc(O)c(O)c3Cl)cc1 (stereo not given),inactive
9,O=C1CCc2cc(OCCCCc3nnnn3C3CCCCC3)ccc2N1,inactive
10,CCn1cc(C(=O)O)c(=O)c2cc(F)c(N3CCNC(C)C3)c(F)c21 (stereo not given),inactive
11,OC(CCN1CCCCC1)(c1ccccc1)C1CC2C=CC1C2 (stereo not given),inactive
12,O=C(O)COCCN1CCN(C(c2ccccc2)c2ccc(Cl)cc2)CC1 (stereo not given),inactive
13,CC(C)NCC(O)COc1ccc(COCCOC(C)C)cc1 (stereo not given),inactive
14,NCCCC(N)(C(=O)O)C(F)F (stereo not given),inactive
15,C1COC(NC(C2CC2)C2CC2)=N1,inactive
16,Cc1cccc(-c2[nH]c(C(C)(C)C)nc2-c2ccc3nccnc3c2)n1,inactive
17,C[C@]12CCC(=O)C=C1CC[C@@H]1[C@@H]2[C@@H](O)C[C@@]2(C)[C@H]1CC[C@]2(O)C(=O)CO,inactive
18,Cc1oncc1C(=O)Nc1ccc(C(F)(F)F)cc1,inactive
19,NC(N)=NC(=O)c1nc(Cl)c(N)nc1N,inactive
20,NNCCc1ccccc1,inactive
